We go through 40 molecules from PubChem BioAssay (NCI).

The panel holds about 79,000 compounds, 15% with a hit somewhere; the sample as a whole holds those more often. A number with no mark means an inactive call. No stated cut-off is given here; in the data, active means growth inhibition above about 70%; inactive means the rest.

The assay can be described thus: NCI Yeast Anticancer Drug Screen. Data for the sgs1 mgt1 strain (AID 161).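 Further: 0% = growth of cultures given vehicle only.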 The following applies: S. cerevisiae sgs1 mgt1 strain, at 50.0 µM, hits give high values. An outline of the steps: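 Mutant yeast exposed to compound; growth scored against vehicle-only wells.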
Take `CC(=O)C(C)(O)C(OP(=O)(O)O)c1ccccc1` (stereo not given): the growth inhibition was 4.6%.
In the case of `CSc1nc(N)n2nc(C3CC3)cc2n1` it was 16.1%; in that of `CN(C)c1nc(Cl)nc2nc(Cl)[nH]c12`, 13.2%; in that of `CCN1CCCC(N)C1` (stereo not given), -34.9%.
In the case of `COC(=O)C1CCC(=O)CC1` it was -9.9%.
To `CC/C=C\C/C=C\C/C=C\CCCCCCCC(=O)OC(COC(=O)CCCCCCCCCCCCCCCCC)COC1OC(CO)C(O)C(O)C1O` (stereo not given) belongs 31.8%.
Take `Cc1ccccc1OS(=O)(=O)c1ccc(Br)cc1`: the growth inhibition was -4.15%.
With `CN1CCC(C(O)c2ccccc2)CC1` (stereo not given), the growth inhibition was -6.15%.
For the molecule `CC1CCC(C(C)C)N(C)CC1` (stereo not given), the growth inhibition was -6%.
On to `c1cc2c(cc1CC1CO1)OCO2` (stereo not given), for which the growth inhibition was 0.85%.
On to `CCOC(=O)c1cnc(N)nc1N`, for which the growth inhibition is -6.3%.
As for `[Fe+2].[Fe+2].c1ccc2c(c1)-c1nc-2nc2[n-]c(nc3nc(nc4[n-]c(n1)c1ccccc41)-c1ccccc1-3)c1cc3c4nc5nc(nc6[n-]c(nc7nc(nc([n-]4)c3cc21)-c1ccccc1-7)c1ccccc61)-c1ccccc1-5`, the growth inhibition is -14.2%.
To `Cc1ccc(S(=O)(=O)N2CCOCC2)cc1` belongs -13.3%; to `NS(=O)(=O)c1cc2c(cc1Cl)NC(C(=O)NNC(=O)c1ccncc1)=NS2(=O)=O`, -4.8%.
To `C=C(C)C1CC=C(C)/C(=N\O)C1` (stereo not given) belongs -17.4%; to `CCOc1cccc2c1N[S@@](=O)S2`, 11.5%; to `CC(C)(C)SC(=S)SCC(=O)c1cc2ccccc2o1`, 41.4%.
Consider `COC1(c2ccccc2)OC(=O)C(C)(C)c2ccccc21` (stereo not given), for which the growth inhibition was 14.2%.
`O/N=C/c1cc2c(cc1Br)OCO2`: the growth inhibition was -18.9%.
Turning to `COc1cc2ccncc2cc1O`, the growth inhibition was -26.3%.
For `Cc1cc(=O)[nH]c2cc(O)c(C(=O)O)cc12`, the growth inhibition is -0.3%.
In the case of `N#Cc1cn(C2OC(CO)C3OC32)c2ncnc(NC(=O)c3ccccc3)c12` (stereo not given) it was 14.7%.
As to `CCc1ccc(C(C)=O)cc1`, the growth inhibition was 34.8%.
To `Nc1c(Br)cc(Br)cc1-c1cc(Br)cc(Br)c1N` belongs 10.4%.
As to `Oc1ccc(-c2c3ccccc3c(-c3ccc(OCCBr)cc3)c3ccccc23)cc1`, the growth inhibition was -9.9%.
With `OCC1CCN(CCOCc2ccccc2)C1` (stereo not given), the growth inhibition was -2.3%.
To `CNC(=S)SSSC(=S)NC` belongs 1.8%.
Consider `O=C1c2ccccc2C(=O)N1CNc1cccc(Cl)c1`, for which the growth inhibition is 9.45%.
To `CCCCCCCCS(=O)(=O)NC` belongs -8.75%.
In the case of `COC(=O)CCSC(=S)NCc1ccccc1` it was -20%.
With `O=C(NC1CCC(CC2CCC(NC(=O)C34CC5CC(CC(C5)C3)C4)CC2)CC1)C12CC3CC(CC(C3)C1)C2` (stereo not given), the growth inhibition was 19.3%.
In the case of `CCOC(=N)CC(=O)NC(C)c1ccccc1` (stereo not given) it was -6%; in that of `Nc1nc(C2CCCCC2)cc(=O)[nH]1`, -4.3%.
In the case of `O=C1CNC(=O)N1Nc1ccccc1`, the growth inhibition is -2.35%.
With `Cc1cc(C)c(F)c(C)c1N`, the growth inhibition was -22%.
In the case of `COC1OC(COC(=O)c2ccccc2)C(SC(=O)c2ccccc2)C1OC(=O)c1ccccc1` (stereo not given) it was -32.5%; in that of `CC1(C)CC(=O)C2=C(C1)NC(SSC1=C(C#N)C(c3ccc(F)cc3)C3=C(CC(C)(C)CC3=O)N1)=C(C#N)C2c1ccc(F)cc1` (stereo not given), -12.4%; in that of `Oc1cccc(C=NCCN=Cc2cccc(O)c2O)c1O.[Fe]`, 4.65%.
With `CC(=O)OCC1OC(Nc2[nH]c(=O)n(C)c(=O)c2C(=O)CCl)C(OC(C)=O)C(OC(C)=O)C1OC(C)=O` (stereo not given), the growth inhibition was 2.45%.
For `Nc1cc(=O)n(C2CC(O)C(CO)O2)cn1` (stereo not given), the growth inhibition was 11.5%.
